Source: PubChem BioAssay AID1531 (NMMLSC, 2009)
Where “and” joins values, the source holds several entries; their conditions need not be identical. Identical values can stand only once. Among all 290,000 compounds or so, about 3,300 (1.1%) were called active. No stated cut-off is given here; in the data, active means binding response below about 67% or above about 130%; inconclusive means no clear call, values can overlap the other calls; inactive means in between. Many of the other results were omitted from the sample, so actives are more common in it than they were.

Biological target: Mitogen-activated protein kinase kinase kinase 2 (Homo sapiens) (UniProt Q9Y2U5)
Experiment: wildtype MEKK2 PB1-MEK5 interaction, increase or decrease – biochemical, multiplex bead flow cytometry, Alexa488-MEK5, primary screen (AID 1531)
Conditions: Alexa488-MEK5 binding to MEKK2 WT, at 10 µM, actives lie on both sides

Row | Structure (SMILES) | binding response (% of control)
1 | Cc1nc(-c2ccc(Cl)cc2)sc1C1(C)CC(c2ccc(Br)cc2)=NO1 (configuration not stated) | 95% (inactive)
2 | CCN1/C(=C/C(=S)Nc2ccccc2)Sc2ccccc21 | 87% (inactive)
3 | COc1ccccc1OCC(O)CN1CCOCC1 (configuration not stated) | 109% (inactive)
4 | COc1cc2c(cc1OC)C(c1ccc(C)o1)CC(=O)N2 (configuration not stated) | 98% (inactive)
5 | CCc1cccc(C)c1NS(=O)(=O)c1cc(Br)cnc1N | 92% (inactive)
6 | CCN1CCN(CCNC(=O)c2ccc3c(c2)NC(=O)/C(=C\c2ccc(OC)c(OC)c2)S3)CC1 | 131% (inactive)
7 | CCN(C(=O)COc1ccc(C(=O)c2ccccc2)cc1)c1ccccc1 | 101% (inactive)
8 | CCCCN(CCCC)CCNC(=O)CN1C(=O)COc2ccc(S(=O)(=O)N3CCOCC3)cc21 | 103% (inactive)
9 | Cc1ccc(-c2nn(-c3ccccc3)cc2CN(Cc2ccccc2)C(=O)CCC(=O)O)o1 | 97% (inactive)
10 | COc1ccc(C2CC(c3cccs3)=NN2c2ccc(F)cc2)cc1OC (configuration not stated) | 88% (inactive)
11 | CC(=O)Nc1ccc(N2CCOCC2)c(C(=O)Nc2cccc(C)c2)c1 | -1% [inhibitor] (active)
12 | Cc1nc(/N=C(\N)NC(=O)NC2CCCCC2)nc2ccccc12 | 108% (inactive)
13 | Cc1nn(-c2ccccc2)c(C)c1NC(=O)COc1ccc(Cl)cc1Cl | 103% (inactive)
14 | CCN(CC)c1ccc(/C=N/NC(=O)CNC(=O)c2cccs2)cc1 | 92% (inactive)
15 | O=C1N[C@@H](Cc2ccccc2)C(=O)N2[C@@H]3N(S(=O)(=O)c4ccc(F)cc4)c4ccccc4[C@]3(Br)C[C@@H]12 | 98% (inactive)
16 | COc1ccccc1OCCNCC(O)COc1cccc2[nH]c3ccccc3c12 (configuration not stated) | 166% (active) and 155% (active) and 213% (active)
17 | COc1ccccc1NC(=O)c1ccc(N2CC3CC(C2)c2cccc(=O)n2C3)c(NC(=O)c2cccnc2)c1 (configuration not stated) | 105% (inactive)
18 | COc1cc(-c2nnc(Cn3cc(C(F)(F)F)ccc3=O)o2)cc(OC)c1OC | 3% [inhibitor] (active)
19 | CCN1C(=NCC(C)C)N[C@@H](CCc2ccccc2)[C@H](C(=O)NCC(C)C)[C@H]1C | 103% (inactive)
20 | CCCC/S(C)=N/S(=O)(=O)c1ccc(C)cc1 (configuration not stated) | 102% (inactive)
21 | COc1cc2c(cc1OC)C(c1ccncc1)CC(=O)N2 (configuration not stated) | 117% (inactive)

Row | Structure (SMILES) | binding response (% of control)
22 | Cc1cc(OCC(=O)Nc2c(C)n(C)n(-c3ccccc3)c2=O)ccc1[N+](=O)[O-] | 97% (inactive)
23 | CCC1=Nc2cc(C(=O)NCCCN3CCOCC3)ccc2Sc2ccc(Br)cc21 | 108% (inactive)
24 | CCOc1cc(C2C(C(=O)c3ccco3)=C(O)C(=O)N2Cc2ccccc2)ccc1O (configuration not stated) | 93% (inactive)
25 | COc1ccc(N2CCN(C(=S)Nc3ccc(S(N)(=O)=O)cc3)CC2)cc1 | -9% (active)
26 | CC(=O)NCCc1ccc(S(=O)(=O)Nc2ccc(C)c(S(=O)(=O)N3CCOCC3)c2)cc1 | 103% (inactive)
27 | Cc1cc2oc3ccc(NCCC4CCCN4C)cc3c(=O)c2cc1C (configuration not stated) | 135% (inactive)
28 | Cc1ccc(N(CCC(=O)O)S(=O)(=O)c2cccc(C(F)(F)F)c2)cc1 | 4% [inhibitor] (active)
29 | O=C(O)C(c1ccccc1)N1C(=O)/C(=C\c2ccc(-c3cccc(Cl)c3)o2)SC1=S (configuration not stated) | 85% (inactive)
30 | CCc1nnc(NC(=O)CCN(c2ccc(C)cc2)S(=O)(=O)c2ccccc2)s1 | 108% (inactive)
31 | CC(C)OCCCNC(=O)C1CC(=O)N(C2CCCCCCC2)C1 (configuration not stated) | 100% (inactive)
32 | C#CCOCCOCCOCCNc1nc(N2CCN(C(=O)[C@H](CCC(=O)O)n3cc(C(N)CO)nn3)CC2)nc(N2CCN(C(=O)[C@H](CCCCN)n3cc(C(N)[C@H](C)CC)nn3)CC2)n1 (some centres not stated) | 97% (inactive)
33 | COC(=O)CCCC1=CC2=CC(=O)C(C)(OC(=O)c3cccs3)C(=O)C2=CN1CC1CC1 (configuration not stated) | 87% (inactive)
34 | CC1=C(N2CCN(c3ncccn3)CC2)CCC1=O | 111% (inactive)
35 | Cc1cc(Br)ccc1NC(=S)NC1CCCC1 | 94% (inactive)
36 | COc1ccc(/C=N/N=C2/C(=O)Nc3ccccc32)cc1O | 98% (inactive)
37 | CC(C)CCn1cnc2c1c(=O)n(CC(=O)NC(N)=O)c(=O)n2Cc1ccccc1 | 99% (inactive)
38 | O=C(CN1CCCCCC1)Nc1ccc(S(=O)(=O)N2CCCCC2)cc1 | 100% (inactive)
39 | COc1cc(OC)c(C(=O)NCc2ccc3c(c2)OCO3)cc1OC | 102% (inactive)
40 | COc1cc(CC(=O)N2CCC(n3nccc3NC(=O)C3CC3)CC2)cc(OC)c1OC | 103% (inactive)
41 | COC(=O)CN1C(=O)[C@H]2[C@@H](/C=C/c3ccccc3)N3C(=O)CN(Cc4ccccc4)C(=O)[C@@]3(Cc3ccccc3)[C@H]2C1=O | 95% (inactive)
42 | CN1CCN(/N=C/c2ccc(C#N)cc2)CC1 | 166% (active)

Row | Structure (SMILES) | binding response (% of control)
43 | Cc1cc(CN(C)C(=O)c2cc(COc3ccc(C)c(C)c3)on2)n[nH]1 | 109% (inactive)
44 | CCC1=Nc2cc(C(=O)NCCN3CCCC3)ccc2Sc2ccc(C)cc21 | 155% (active)
45 | Cc1ccc(Sc2cc(C(=O)c3ccccc3C(=O)O)ccc2[N+](=O)[O-])cc1 | 95% (inactive)
46 | O=C(/C=C/c1ccc(OCc2c(F)cccc2Cl)cc1)N1CCOCC1 | 74% (inactive)
47 | CN1C(=O)/C(=C/c2ccc(C(=O)NC3CCCC3)cc2)Oc2ccccc21 | 99% (inactive)
48 | Cc1c(NC(=O)Nc2cccc([N+](=O)[O-])c2)c(=O)n(-c2ccccc2)n1C | 103% (inactive)
49 | CCCCc1nnc(NC(=O)CSc2nc(C)cc(=O)[nH]2)s1 | 99% (inactive)
50 | O=C(O)C1CCN(c2ccc([N+](=O)[O-])cc2[N+](=O)[O-])CC1 | 46% [inhibitor] (active)
51 | COc1ccccc1C(=O)Nc1ccnn1C1CCN(Cc2cnn(C)c2)CC1 | 88% (inactive)
52 | OCC[C@H]1C[C@H](O)[C@@H](O)[C@]2(CCCCO2)O1 | 98% (inactive)
53 | COCOc1cc(O)c(C(=O)/C=C/c2ccc(OCOC)c(OCOC)c2)c(OCOC)c1 | 111% (inactive)
54 | COc1ccc(CN2[C@@H](CC(=O)O)c3cc(F)ccc3S2(=O)=O)cc1 | 84% (inactive)
55 | Cc1ccc2c(c1)C1CN(C)CCC1N2C(=S)Nc1ccc(OC(F)F)cc1 (configuration not stated) | 118% (inactive)
56 | CCOC(=O)/C=C/c1ccc(C(F)(F)F)cc1S(=O)(=O)NC(C)(C)C | 93% (inactive)
57 | COc1cccc(OCCCN2CCCCCC2)c1 | 102% (inactive)
58 | CCc1ccc(-c2cc3c(=O)n(CC(=O)NCCCN4CCN(Cc5ccccc5)CC4)nc(C)n3n2)cc1 | 141% (active)
59 | COc1ccccc1NC(=S)N1CCN(c2ccc(F)cc2)CC1 | 16% [inhibitor] (active)
60 | Cc1cc(-c2csc(N)n2)c(C)n1-c1ccccc1 | -9% (active)
61 | Cc1ccc(CNC(=O)c2ccc3c(c2)S(=O)(=O)c2ccccc2C3=O)cc1 | 111% (inactive)
62 | Cc1cccc(-c2nc3ccc(C(=O)NCCN4CCN(C)CC4)cc3nc2-c2cccc(C)c2)c1 | 156% (active)
